Out of some 310,000 compounds screened, about 14,000 (4.5%) showed an effect of 50% or more. The effect is printed as a negative number. Shown is part of a subset that was picked to be rich in strong results.
target: human ether-à-go-go-related gene (hERG) potassium channel (human, UniProt Q12809); assay: primary screen, population patch clamp on CHO cells stably expressing hERG; higher = less effect of the substance
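Also: peak tail current of the secondary pulse compared with the same well before compound.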

Sequence of human ether-à-go-go-related gene (hERG) potassium channel (Q12809 whole entry, looked up): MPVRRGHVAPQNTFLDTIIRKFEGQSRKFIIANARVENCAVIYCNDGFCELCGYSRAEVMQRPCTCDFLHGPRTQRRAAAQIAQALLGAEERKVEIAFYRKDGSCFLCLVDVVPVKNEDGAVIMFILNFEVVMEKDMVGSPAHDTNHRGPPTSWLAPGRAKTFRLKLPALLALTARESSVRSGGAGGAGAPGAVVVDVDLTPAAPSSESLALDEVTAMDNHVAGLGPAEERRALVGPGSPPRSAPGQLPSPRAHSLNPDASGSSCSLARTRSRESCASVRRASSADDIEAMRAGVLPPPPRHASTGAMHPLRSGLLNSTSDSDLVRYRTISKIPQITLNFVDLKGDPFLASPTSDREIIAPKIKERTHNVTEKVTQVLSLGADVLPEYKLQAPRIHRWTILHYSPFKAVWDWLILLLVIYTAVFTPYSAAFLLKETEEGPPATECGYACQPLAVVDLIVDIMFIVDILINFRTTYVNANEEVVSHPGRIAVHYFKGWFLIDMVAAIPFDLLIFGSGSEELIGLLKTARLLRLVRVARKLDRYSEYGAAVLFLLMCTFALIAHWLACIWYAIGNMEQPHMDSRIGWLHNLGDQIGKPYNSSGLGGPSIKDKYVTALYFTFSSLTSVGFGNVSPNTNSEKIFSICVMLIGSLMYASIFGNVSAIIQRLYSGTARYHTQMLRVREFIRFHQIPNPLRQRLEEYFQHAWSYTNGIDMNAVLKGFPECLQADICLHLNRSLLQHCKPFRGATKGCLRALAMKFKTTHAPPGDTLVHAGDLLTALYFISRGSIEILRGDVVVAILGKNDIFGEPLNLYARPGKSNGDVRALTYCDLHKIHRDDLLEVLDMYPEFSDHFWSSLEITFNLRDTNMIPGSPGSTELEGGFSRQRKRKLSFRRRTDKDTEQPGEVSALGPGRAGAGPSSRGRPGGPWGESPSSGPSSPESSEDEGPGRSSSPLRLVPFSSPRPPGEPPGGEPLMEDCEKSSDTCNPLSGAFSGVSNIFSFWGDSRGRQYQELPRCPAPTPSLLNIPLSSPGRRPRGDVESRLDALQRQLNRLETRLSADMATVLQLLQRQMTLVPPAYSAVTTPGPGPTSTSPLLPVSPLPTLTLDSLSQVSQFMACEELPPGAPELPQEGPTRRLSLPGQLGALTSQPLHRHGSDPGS

| Compound | hERG current change (%, negative = inhibition) at 10uM |
| --- | --- |
| O=[N+]([O-])c1cccc(OCC(O)CN2CCN(S(=O)(=O)c3cc(Cl)ccc3Cl)CC2)c1 (stereo not shown) | -31.3% |
| O=C(CNC(=O)c1ccco1)NCC(=O)OCc1cccc(Cl)c1 | -13% |
| O=C(O)C(=O)O.O=[N+]([O-])c1ccc(S(=O)(=O)N2CCN(C3CCN(Cc4ccccc4)CC3)CC2)cc1 | -78.2% |
| COc1cccc(C2CNC3(CCCC(C)C3)c3[nH]c4ccccc4c32)c1OC.Cl (stereo not shown) | -23.6% |
| COc1ccccc1C(=O)Nc1c(C(=O)N(CCN(C)C)Cc2ccco2)oc2ccccc12 | -82.7% |
| COc1ccc(S(=O)(=O)O/N=C2\CCSc3ccc(C)cc32)cc1 | 3.61% |
| CCCn1c(=O)c(C(=O)NNC(=O)c2cccc([N+](=O)[O-])c2)c(O)c2ccccc21 | -21.7% |
| NNC(=O)CSc1nc(-c2ccccc2)cn1-c1ccccc1 | -0.037% |
| Cc1ccc2nc(N(CCCN(C)C)C(=O)c3ccc(S(=O)(=O)N4CCOCC4)cc3)sc2c1.Cl | -33.9% |
| Cn1c(=O)[nH]c(=O)c2c1nc(Br)n2CCSc1nc2ccccc2o1 | -1.02% |
| CC1(C(=O)N2CCC(CO)(Cc3cccc(C(F)(F)F)c3)CC2)CC1 | 4.02% |
| S=c1[nH]nc(-c2ccco2)n1/N=C/c1c(Cl)cccc1Cl | -10.9% |
| COCCn1c(-c2cccc([N+](=O)[O-])c2)nc2c1c(=O)[nH]c(=O)n2Cc1ccccc1 | -84.2% |
| Cn1nc(C(=O)OCc2ccccc2F)c2ccccc2c1=O | 13% |
| CCN1CCN(CCCNC(=O)c2csc3c2CCCCC3)CC1 | -7.21% |
| CC1(c2nnc(Cc3ccccc3)o2)CC(c2ccc(Cl)cc2)=NO1 (stereo not shown) | -23.3% |
| COCCCNC(=S)N1CCN(C(c2ccccc2)c2ccccc2)CC1 | 5.04% |
| Cn1c(=O)c2[nH]c(COc3ccc(C(C)(C)C)cc3)nc2n(C)c1=O | -55.1% |
| CN(c1cccc(Cl)c1)S(=O)(=O)c1cccc(C(=O)NN2CCOCC2)c1 | -14.1% |
| CC(=O)N1c2ccccc2CCc2ccc([N+](=O)[O-])cc21 | 2.5% |

| Compound | hERG current change (%, negative = inhibition) at 10uM |
| --- | --- |
| O=C(c1cnn2c(C(F)(F)F)cc(-c3cccs3)nc12)N1CCOCC1 | -5.7% |
| Brc1ccc(C2C3=C(Nc4ncnn42)c2ccccc2OC3c2ccncc2)cc1 (stereo not shown) | -32% |
| Cc1ccc(OC(C)C(=O)N2CC(=O)Nc3ccccc32)cc1 (stereo not shown) | -67.7% |
| CCOc1ccc(N(CC(=O)NC(C(C)C)C(C)C)S(=O)(=O)c2ccc(OC)c(OC)c2)cc1 | 38% |
| Cc1ccc(C(=O)N/C(=C\c2cccc([N+](=O)[O-])c2)C(=O)NCc2ccncc2)cc1 | -73.3% |
| Cc1cnc(NC(=O)CSc2nnc(Cc3ccccc3)n2C)s1 | -12.1% |
| Cl.Fc1ccc(CN2C3=NCCN3c3ccccc32)cc1 | -54.9% |
| Cl.NC(=O)c1c(NC(=O)c2ccccc2)sc2c1CCN(Cc1ccccc1)C2 | 7.85% |
| COc1ccc(NC(=S)N2CCN(Cc3ccccc3)CC2)c(OC)c1 | -5.79% |
| Cc1ccc(S(=O)(=O)N(C)C)cc1NC(=O)COC(=O)CNC(=O)c1cccs1 | 14.5% |
| COc1ccc(CN(CCN)C2CC(C)N(C)CC2C)cc1.Cl (stereo not shown) | 7.07% |
| C/C(=N\OCC(=O)Nc1ccccc1C(C)(C)C)c1ccc2c(c1)OCCO2 | -10.9% |
| CCOCCCNC(=S)N1C2CCC1CC(NC(=O)NC1CCCCC1)C2 (stereo not shown) | 1.88% |
| CCN(CC)c1cc(C)c2cc(NC(=O)c3cccs3)ccc2n1 | -72.2% |
| CC(C)CCNC(=O)C(c1ccncc1)N(C(=O)Cn1nnc(-c2ccc(F)cc2)n1)c1ccccc1F (stereo not shown) | -24.2% |
| COCC1CCN(Cc2cn[nH]c2-c2ccc(OC)c(F)c2)C1 (stereo not shown) | -4.22% |
| CCOC(=O)[C@H]1[C@H]2COc3ccc(Cl)cc3[C@@H]2N2C(=O)CN(Cc3ccc(Cl)cc3)C(=O)[C@@]12C | 2.8% |
| COc1ccc(-n2c(-c3ccc(Cl)cc3)c[n+]3c2CCCCC3)cc1.[Br-] | -29.8% |
| COC(=O)C1=C(c2ccc(OC(F)(F)F)cc2)C[C@@H]2CC[C@H]1N2C(=O)N1CCCC1 | -47.9% |
| CCN(CC)S(=O)(=O)c1cccc(NC(=O)COc2ccc(Cl)cc2Br)c1 | 2.59% |

Reference: PMC4336329 (PLoS ONE, 2015)
